Reference: PMC7862700, “An all-to-all approach to the identification of sequence-specific readers for epigenetic DNA modifications on cytosine”

Columns and labels:
Assay in all cases: DAPPL (digital affinity profiling via proximity ligation, sequencing); 10 mM Tris-HCl pH 7.5, 50 mM NaCl, 1 mM DTT, 4% glycerol, room temperature, 30 min; GST-TFs on glutathione beads, 16-mer random dsDNA library, 0.1% formaldehyde crosslink after washing; high values mean tight binding
FEV = target: T1, FEV (Homo sapiens, UniProt Q99581 1-238); details: protein: recombinant; tags: N-terminal GST; dsDNA, one strand shown
T1 sequence: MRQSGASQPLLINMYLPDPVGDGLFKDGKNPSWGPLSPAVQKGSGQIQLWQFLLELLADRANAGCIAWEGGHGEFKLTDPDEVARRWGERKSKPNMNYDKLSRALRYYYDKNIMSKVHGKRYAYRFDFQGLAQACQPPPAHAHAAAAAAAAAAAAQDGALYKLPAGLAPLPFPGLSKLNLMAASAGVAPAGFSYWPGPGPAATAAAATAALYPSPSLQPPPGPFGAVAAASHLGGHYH
In short: (§1)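 Human transcription factors were made in yeast as GST fusions, captured on glutathione beads and barcoded with DNA. With a tag-only sample included, the pool was incubated with 200 nmole of a random double-stranded 16-mer DNA library in Tris/NaCl/DTT/glycerol buffer at room temperature for 30 min, then crosslinked with 0.1% formaldehyde after washing, ligated by proximity, amplified and sequenced. For binding signal, each hexamer's read frequency for a factor is divided by its frequency for the tag-only sample.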

ETV5 = ETV5 (Homo sapiens, UniProt P41161 1-510); details: protein: recombinant; tags: N-terminal GST; dsDNA, one strand shown
ETV5, sequence (P41161 whole entry): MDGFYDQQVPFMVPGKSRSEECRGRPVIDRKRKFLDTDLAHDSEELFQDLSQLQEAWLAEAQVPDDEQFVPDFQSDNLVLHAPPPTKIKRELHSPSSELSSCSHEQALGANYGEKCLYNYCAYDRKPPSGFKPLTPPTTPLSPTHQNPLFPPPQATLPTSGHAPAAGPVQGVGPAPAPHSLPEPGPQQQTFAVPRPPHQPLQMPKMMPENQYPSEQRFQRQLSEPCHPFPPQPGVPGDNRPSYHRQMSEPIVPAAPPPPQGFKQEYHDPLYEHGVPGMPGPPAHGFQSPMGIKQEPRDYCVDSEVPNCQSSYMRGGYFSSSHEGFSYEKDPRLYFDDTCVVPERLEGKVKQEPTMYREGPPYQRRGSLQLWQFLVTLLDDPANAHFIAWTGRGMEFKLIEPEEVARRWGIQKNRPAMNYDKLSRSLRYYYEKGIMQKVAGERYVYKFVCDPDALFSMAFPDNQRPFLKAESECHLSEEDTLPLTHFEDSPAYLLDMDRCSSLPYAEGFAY
In short: as §1

HSF1 = HSF1 (Homo sapiens, UniProt Q00613 1-529); details: protein: recombinant; tags: N-terminal GST; chain copies: 3; dsDNA, one strand shown
HSF1, sequence (Q00613 whole entry): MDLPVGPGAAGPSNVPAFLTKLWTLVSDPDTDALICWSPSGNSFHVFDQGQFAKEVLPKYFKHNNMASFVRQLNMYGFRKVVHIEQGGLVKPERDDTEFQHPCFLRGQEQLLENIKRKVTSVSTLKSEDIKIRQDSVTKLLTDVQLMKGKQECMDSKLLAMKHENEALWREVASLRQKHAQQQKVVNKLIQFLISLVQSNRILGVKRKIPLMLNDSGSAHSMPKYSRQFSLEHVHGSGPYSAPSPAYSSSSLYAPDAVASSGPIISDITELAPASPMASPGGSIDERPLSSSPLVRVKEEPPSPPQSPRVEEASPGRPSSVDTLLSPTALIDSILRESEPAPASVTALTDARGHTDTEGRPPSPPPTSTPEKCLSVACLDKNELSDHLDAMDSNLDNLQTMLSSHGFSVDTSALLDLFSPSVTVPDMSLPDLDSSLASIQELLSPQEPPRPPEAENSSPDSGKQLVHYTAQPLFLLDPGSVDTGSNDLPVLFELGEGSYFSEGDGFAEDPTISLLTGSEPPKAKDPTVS
In short: as §1

SPIC = target: T2, SPIC (Homo sapiens, UniProt Q8N5J4 1-248); details: protein: recombinant; tags: N-terminal GST; dsDNA, one strand shown
T2 sequence: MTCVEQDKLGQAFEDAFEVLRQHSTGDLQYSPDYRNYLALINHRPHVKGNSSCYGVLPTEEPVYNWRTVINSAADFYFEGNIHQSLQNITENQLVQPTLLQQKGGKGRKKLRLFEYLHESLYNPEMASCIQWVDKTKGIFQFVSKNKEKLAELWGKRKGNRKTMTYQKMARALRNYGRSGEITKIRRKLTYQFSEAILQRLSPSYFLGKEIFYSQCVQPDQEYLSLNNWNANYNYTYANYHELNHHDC
In short: as §1

ELF4 = ELF4 (Homo sapiens, UniProt Q99607 1-663); details: protein: recombinant; tags: N-terminal GST; dsDNA, one strand shown
ELF4, sequence (Q99607 whole entry): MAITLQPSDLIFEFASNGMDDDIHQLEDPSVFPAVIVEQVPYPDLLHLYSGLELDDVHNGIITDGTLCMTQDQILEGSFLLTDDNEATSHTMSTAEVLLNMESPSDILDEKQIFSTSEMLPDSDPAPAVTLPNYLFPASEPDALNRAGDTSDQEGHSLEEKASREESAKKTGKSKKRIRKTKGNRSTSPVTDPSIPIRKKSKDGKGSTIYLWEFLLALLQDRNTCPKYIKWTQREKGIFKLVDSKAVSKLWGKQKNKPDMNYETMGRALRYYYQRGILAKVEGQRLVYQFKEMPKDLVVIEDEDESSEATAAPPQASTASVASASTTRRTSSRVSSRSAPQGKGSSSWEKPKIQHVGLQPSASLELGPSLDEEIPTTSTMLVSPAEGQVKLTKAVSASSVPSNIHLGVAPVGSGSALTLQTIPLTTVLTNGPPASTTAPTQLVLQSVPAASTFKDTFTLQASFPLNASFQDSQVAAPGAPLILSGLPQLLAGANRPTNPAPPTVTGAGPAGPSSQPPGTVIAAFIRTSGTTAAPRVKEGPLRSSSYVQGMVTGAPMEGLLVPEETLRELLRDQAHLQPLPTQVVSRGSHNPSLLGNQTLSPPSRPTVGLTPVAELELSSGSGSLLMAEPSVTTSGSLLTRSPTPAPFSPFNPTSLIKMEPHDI
In short: as §1

ELK4 = target: T3, ELK4 (Homo sapiens, UniProt P28324-2 1-405); details: protein: recombinant; tags: N-terminal GST; dsDNA, one strand shown
T3 sequence: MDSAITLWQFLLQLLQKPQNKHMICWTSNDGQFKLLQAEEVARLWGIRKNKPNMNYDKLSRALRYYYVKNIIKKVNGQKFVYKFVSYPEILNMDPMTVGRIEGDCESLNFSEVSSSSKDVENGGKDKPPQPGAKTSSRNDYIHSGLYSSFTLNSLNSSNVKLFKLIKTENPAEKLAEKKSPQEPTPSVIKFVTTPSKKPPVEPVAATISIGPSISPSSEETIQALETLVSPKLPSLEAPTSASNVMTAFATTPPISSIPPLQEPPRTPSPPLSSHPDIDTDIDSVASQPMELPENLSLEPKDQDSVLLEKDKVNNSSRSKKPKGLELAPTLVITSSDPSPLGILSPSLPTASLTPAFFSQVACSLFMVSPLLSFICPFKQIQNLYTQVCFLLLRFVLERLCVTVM
In short: as §1

ETV2 = target: T4, ETV2 (Homo sapiens, UniProt O00321 1-342); details: protein: recombinant; tags: N-terminal GST; dsDNA, one strand shown
T4 sequence: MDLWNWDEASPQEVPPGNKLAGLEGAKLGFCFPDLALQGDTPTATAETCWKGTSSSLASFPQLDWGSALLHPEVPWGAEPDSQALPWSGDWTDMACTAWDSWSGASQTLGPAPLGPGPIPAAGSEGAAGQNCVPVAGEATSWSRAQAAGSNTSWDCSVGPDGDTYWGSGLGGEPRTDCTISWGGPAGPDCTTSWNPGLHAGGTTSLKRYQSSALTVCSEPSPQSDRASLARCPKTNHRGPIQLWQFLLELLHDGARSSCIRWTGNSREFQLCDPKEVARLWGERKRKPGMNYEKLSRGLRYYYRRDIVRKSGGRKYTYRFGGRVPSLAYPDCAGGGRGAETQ
In short: as §1

ELF3 = target: T5, ELF3 (Homo sapiens, UniProt P78545 1-371); details: protein: recombinant; tags: N-terminal GST; dsDNA, one strand shown
T5 sequence: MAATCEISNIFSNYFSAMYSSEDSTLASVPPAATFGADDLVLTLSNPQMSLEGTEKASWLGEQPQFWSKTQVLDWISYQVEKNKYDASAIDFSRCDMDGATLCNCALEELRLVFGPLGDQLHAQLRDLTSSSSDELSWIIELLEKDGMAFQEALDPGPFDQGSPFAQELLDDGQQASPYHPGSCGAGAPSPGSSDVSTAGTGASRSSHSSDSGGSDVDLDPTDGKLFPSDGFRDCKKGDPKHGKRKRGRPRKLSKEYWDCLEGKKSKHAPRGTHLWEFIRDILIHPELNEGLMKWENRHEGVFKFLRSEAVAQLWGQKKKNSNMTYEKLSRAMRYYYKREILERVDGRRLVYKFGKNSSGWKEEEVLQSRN
In short: as §1

CRX = CRX (Homo sapiens, UniProt O43186 1-299); details: protein: recombinant; tags: N-terminal GST; dsDNA, one strand shown
CRX, sequence (O43186 whole entry): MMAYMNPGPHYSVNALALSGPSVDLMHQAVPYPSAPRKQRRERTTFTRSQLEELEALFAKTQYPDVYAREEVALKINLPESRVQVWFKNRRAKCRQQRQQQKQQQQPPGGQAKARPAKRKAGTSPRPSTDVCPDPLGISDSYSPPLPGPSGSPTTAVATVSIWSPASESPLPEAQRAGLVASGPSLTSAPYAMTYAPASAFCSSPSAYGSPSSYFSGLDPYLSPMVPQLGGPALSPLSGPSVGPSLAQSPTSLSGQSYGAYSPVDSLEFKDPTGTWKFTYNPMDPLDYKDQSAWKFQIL
In short: as §1

ETV1 = ETV1 (Homo sapiens, UniProt P50549 1-477); details: protein: recombinant; tags: N-terminal GST; dsDNA, one strand shown
ETV1, sequence (P50549 whole entry): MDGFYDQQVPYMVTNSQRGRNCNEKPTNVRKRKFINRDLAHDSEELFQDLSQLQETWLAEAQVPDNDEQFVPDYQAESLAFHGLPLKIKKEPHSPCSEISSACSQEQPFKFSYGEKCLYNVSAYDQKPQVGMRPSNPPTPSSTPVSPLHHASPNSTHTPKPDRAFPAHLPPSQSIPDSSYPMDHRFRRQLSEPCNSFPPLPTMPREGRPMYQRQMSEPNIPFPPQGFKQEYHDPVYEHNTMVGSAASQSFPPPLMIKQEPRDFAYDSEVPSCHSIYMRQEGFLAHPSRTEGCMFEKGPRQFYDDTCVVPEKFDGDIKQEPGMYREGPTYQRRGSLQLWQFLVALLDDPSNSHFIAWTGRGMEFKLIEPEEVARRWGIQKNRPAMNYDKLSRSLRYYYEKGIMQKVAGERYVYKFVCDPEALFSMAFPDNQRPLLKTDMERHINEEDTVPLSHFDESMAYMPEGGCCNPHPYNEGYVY
In short: as §1

ERF = target: T6, ERF (Homo sapiens, UniProt P50548 1-548); details: protein: recombinant; tags: N-terminal GST; dsDNA, one strand shown
T6 sequence: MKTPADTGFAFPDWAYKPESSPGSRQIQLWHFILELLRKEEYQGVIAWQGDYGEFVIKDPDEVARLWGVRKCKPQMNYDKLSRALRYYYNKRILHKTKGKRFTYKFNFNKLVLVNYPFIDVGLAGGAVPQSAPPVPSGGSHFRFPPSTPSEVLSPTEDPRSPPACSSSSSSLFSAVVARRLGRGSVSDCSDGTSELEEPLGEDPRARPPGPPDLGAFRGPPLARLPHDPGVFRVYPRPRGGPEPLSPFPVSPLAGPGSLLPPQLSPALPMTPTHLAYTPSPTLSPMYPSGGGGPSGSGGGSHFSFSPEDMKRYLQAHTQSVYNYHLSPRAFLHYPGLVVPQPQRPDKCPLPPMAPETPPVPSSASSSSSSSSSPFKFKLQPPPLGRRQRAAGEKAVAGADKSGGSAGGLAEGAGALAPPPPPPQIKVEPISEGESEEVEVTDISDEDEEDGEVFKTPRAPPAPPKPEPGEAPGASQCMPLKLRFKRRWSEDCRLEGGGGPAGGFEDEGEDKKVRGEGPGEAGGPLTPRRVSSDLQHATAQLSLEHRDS
In short: as §1

ETV3L = target: T7, ETV3L (Homo sapiens, UniProt Q6ZN32 1-361); details: protein: recombinant; tags: N-terminal GST; dsDNA, one strand shown
T7 sequence: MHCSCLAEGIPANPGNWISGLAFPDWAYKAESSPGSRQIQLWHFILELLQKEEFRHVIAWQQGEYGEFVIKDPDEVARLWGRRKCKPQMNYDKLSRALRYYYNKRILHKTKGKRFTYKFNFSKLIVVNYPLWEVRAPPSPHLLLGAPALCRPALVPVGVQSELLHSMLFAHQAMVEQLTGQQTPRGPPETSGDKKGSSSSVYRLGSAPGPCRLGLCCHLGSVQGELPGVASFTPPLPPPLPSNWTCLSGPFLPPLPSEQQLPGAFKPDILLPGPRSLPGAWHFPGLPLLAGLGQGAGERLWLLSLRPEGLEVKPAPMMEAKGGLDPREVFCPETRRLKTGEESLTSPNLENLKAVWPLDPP
In short: as §1

ETS2 = target: T8, ETS2 (Homo sapiens, UniProt P15036 1-469); details: protein: recombinant; tags: N-terminal GST; dsDNA, one strand shown
T8 sequence: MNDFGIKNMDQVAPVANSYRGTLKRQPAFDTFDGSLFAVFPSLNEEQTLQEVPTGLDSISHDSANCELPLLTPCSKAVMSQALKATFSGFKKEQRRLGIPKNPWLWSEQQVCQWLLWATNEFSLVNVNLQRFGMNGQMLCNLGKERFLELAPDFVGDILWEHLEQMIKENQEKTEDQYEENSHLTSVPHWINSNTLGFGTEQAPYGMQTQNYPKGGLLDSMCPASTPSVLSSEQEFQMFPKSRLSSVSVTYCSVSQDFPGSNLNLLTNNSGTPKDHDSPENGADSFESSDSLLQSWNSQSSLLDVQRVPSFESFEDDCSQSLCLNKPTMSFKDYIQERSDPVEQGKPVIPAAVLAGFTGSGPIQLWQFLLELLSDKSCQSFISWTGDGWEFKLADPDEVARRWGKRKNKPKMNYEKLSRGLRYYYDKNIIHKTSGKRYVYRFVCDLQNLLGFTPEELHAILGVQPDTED
In short: as §1

SPDEF = target: T9, SPDEF (Homo sapiens, UniProt O95238 1-335); details: protein: recombinant; tags: N-terminal GST; dsDNA, one strand shown
T9 sequence: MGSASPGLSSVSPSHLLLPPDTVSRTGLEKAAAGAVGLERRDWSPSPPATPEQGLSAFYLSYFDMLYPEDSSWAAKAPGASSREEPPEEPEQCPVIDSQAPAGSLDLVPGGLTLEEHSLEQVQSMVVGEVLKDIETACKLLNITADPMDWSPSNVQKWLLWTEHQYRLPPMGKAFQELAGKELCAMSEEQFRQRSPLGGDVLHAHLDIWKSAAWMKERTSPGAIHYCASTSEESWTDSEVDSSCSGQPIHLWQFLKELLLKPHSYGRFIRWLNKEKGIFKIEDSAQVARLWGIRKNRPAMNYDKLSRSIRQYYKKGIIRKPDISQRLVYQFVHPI
In short: as §1

ETV7 = target: T10, ETV7 (Homo sapiens, UniProt Q9Y603 1-341); details: protein: recombinant; tags: N-terminal GST; dsDNA, one strand shown
T10 sequence: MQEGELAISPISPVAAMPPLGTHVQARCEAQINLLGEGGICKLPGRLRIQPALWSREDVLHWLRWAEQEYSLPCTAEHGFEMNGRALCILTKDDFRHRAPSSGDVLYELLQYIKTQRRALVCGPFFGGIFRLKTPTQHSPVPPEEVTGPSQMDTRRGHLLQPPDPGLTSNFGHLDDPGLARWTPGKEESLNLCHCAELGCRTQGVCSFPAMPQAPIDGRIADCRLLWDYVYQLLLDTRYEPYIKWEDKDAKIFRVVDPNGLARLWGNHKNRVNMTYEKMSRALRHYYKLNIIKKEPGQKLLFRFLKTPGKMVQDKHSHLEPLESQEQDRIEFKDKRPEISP
In short: as §1

ELF5 = target: T11, ELF5 (Homo sapiens, UniProt Q9UKW6-2 1-255); details: protein: recombinant; tags: N-terminal GST; dsDNA, one strand shown
T11 sequence: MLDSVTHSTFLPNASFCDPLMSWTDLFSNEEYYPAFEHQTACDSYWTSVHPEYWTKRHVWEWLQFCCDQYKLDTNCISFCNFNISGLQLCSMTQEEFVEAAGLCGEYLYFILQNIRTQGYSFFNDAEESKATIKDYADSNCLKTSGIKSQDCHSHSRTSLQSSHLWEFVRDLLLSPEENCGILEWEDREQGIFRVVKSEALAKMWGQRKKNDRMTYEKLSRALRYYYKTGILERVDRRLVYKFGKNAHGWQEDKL
In short: as §1

ETV3 = target: T12, ETV3 (Homo sapiens, UniProt P41162-2 1-143); details: protein: recombinant; tags: N-terminal GST; dsDNA, one strand shown
T12 sequence: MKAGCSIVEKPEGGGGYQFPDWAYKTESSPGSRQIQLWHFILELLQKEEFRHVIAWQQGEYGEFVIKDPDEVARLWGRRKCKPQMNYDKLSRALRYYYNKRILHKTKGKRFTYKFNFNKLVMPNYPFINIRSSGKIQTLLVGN
In short: as §1

ETV6 = ETV6 (Homo sapiens, UniProt P41212 1-452); details: protein: recombinant; tags: N-terminal GST; dsDNA, one strand shown
ETV6, sequence (P41212 whole entry): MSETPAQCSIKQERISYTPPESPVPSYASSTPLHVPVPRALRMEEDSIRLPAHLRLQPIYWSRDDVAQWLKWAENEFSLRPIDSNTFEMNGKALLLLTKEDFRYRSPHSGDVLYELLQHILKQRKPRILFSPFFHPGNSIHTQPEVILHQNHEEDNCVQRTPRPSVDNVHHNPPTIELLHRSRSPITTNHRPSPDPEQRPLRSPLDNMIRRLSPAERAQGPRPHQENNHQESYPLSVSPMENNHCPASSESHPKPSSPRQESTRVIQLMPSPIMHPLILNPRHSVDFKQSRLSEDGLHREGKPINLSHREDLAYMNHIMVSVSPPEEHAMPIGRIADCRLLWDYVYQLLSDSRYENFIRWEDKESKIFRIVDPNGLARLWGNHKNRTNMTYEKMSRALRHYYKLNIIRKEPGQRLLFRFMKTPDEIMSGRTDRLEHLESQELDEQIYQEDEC
In short: as §1

ATTACA
binding signal (FEV): 1.06 fold enrichment (6-mer frequency, TF over GST control)
binding signal (ETV5): 1.07 fold enrichment (6-mer frequency, TF over GST control)
binding signal (HSF1): 1.4 fold enrichment (6-mer frequency, TF over GST control)
binding signal (SPIC): 1.15 fold enrichment (6-mer frequency, TF over GST control)
binding signal (ELF4): 1.16 fold enrichment (6-mer frequency, TF over GST control)
binding signal (ELK4): 1.2 fold enrichment (6-mer frequency, TF over GST control)
binding signal (ETV2): 1.14 fold enrichment (6-mer frequency, TF over GST control)
binding signal (ELF3): 1.16 fold enrichment (6-mer frequency, TF over GST control)
binding signal (CRX): 1.86 fold enrichment (6-mer frequency, TF over GST control)
binding signal (ETV1): 1.17 fold enrichment (6-mer frequency, TF over GST control)
binding signal (ERF): 1.16 fold enrichment (6-mer frequency, TF over GST control)
binding signal (ETV3L): 1.1 fold enrichment (6-mer frequency, TF over GST control)
binding signal (ETS2): 1.11 fold enrichment (6-mer frequency, TF over GST control)
binding signal (SPDEF): 1.18 fold enrichment (6-mer frequency, TF over GST control)
binding signal (ETV7): 1.08 fold enrichment (6-mer frequency, TF over GST control)
binding signal (ELF5): 1.08 fold enrichment (6-mer frequency, TF over GST control)
binding signal (ETV3): 1.04 fold enrichment (6-mer frequency, TF over GST control)
binding signal (ETV6): 1.15 fold enrichment (6-mer frequency, TF over GST control)
